Measured values: PubChem BioAssay (NCATS)
Inconclusive results are not listed. Activity calls are given as the source filed them. Calls follow the shape of the dose curve; as a rule, active = well fitted inhibition curve with a large enough effect; inconclusive = small, poorly fitted or top-dose-only effect; inactive = flat fitted curve, though single readings scatter.

Tests used:
Assay in all cases: qHTS profiling for inhibitors of Plasmodium falciparum proliferation (AID 504749); also: nearly all actives have a fitted effect of over 60% in size
Settings in all cases: P. falciparum in erythrocytes, SYBR Green DNA, 72 h; series mostly up to 28.7 µM
N140 = system: N140
How it was run: (§1)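 Three-day growth assay of blood-stage parasites in erythrocytes (0.3% parasitemia, 2.5% hematocrit) at 37 C, 5% CO2, quantified by SYBR Green DNA staining after overnight detergent lysis.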

P93_24 = system: P93_24
How it was run: as §1

P94_40 = system: P94_40
How it was run: as §1

PAD = system: PAD
How it was run: as §1

PC15 = system: PC15
How it was run: as §1

PC26 = system: PC26
How it was run: as §1

PC49 = system: PC49
How it was run: as §1

SC27B = system: SC27B
How it was run: as §1

TAB109 = system: TAB109
How it was run: as §1

TAB113 = system: TAB113
How it was run: as §1

Measured: Potency

CCN(CC)CCNC(=O)c1cc(Cl)c(N)cc1OC
inactive: all assays above

O=C1NS(=O)(=O)c2ccccc21
inactive: all assays above

NC(=O)NC(=O)Cc1ccccc1
inactive: all assays above

[O-][n+]1cccc(CO)c1
inactive: all assays above

Nc1ccc(S(=O)(=O)NC(=O)c2ccccc2)cc1
inactive: all assays above

CCCCN(CCCC)CCCOC(=O)c1ccc(N)cc1
inactive: all assays above

O=C1NC(=O)[C@@]2(CCOc3ccc(F)cc32)N1
inactive: all assays above

CCCCCCCCCCCCCCCC(=O)NCCO
inactive: all assays above

CCOc1ccc2ccccc2c1C(=O)N[C@@H]1C(=O)N2[C@@H]1SC(C)(C)[C@@H]2C(=O)O
inactive: all assays above

COc1cc2[nH]c(=O)[nH]c(=O)c2cc1OC
inactive: all assays above

NC(=O)NNc1ccccc1
inactive: all assays above

CCCCCCCCCCCCCCCCCCOCC(O)CO (centres undefined)
inactive: all assays above

Cc1cc(O)cc2c1O[C@](C)(CCC[C@H](C)CCC[C@H](C)CCCC(C)C)CC2
inactive: all assays above

CC(O)CN(CCN(CC(C)O)CC(C)O)CC(C)O (centres undefined)
inactive: all assays above

O=c1cc[nH]c(=S)[nH]1
inactive: all assays above

O=c1[nH]c(=O)c2[nH]c(=O)[nH]c2[nH]1
not listed: TAB113
inactive: all other assays above

COc1ccc(S(=O)(=O)Nc2nnc(CC(C)C)s2)cc1
inactive: all assays above

Nc1ccc(S(=O)(=O)Nc2nccs2)cc1
inactive: all assays above

CC1(C)CO[C@@H](CC(=O)O)CN1
inactive: all assays above

Cc1cccc(Nc2cc(Cl)nc(SCC(=O)O)n2)c1C
inactive: all assays above

CCN(CC)CCSC(=O)C(c1ccccc1)c1ccccc1
inactive: all assays above

O=C(O)CC(O)C(=O)O (centres undefined)
inactive: all assays above

CCn1cc(C(=O)O)c(=O)c2cnc(N3CCNCC3)nc21
inactive: all assays above

CCC(=O)c1ccc(O)cc1
inactive: all assays above

O=c1cc[nH]c(=O)[nH]1
inactive: all assays above

CC(C)(C)NCC(O)COc1ccc(NC(=O)NC2CCCCC2)cc1 (centres undefined)
inactive: all assays above

CC1(C)OC(=O)NC1=O
inactive: all assays above

Nc1ccc(S(=O)(=O)Nc2ccccc2)cc1
inactive: all assays above

CCOC(=O)[C@H](CCc1ccccc1)N[C@@H](C)C(=O)N1C(=O)N(C)C[C@H]1C(=O)O
inactive: all assays above

O=Cc1ccccc1C=O
inactive: all assays above

Oc1cccc(O)c1
inactive: all assays above

O=C(O)c1ccccn1
inactive: all assays above

COc1ccc2c(c1)C(=O)N(CCc1ccc(S(=O)(=O)NC(=O)NC3CCCCC3)cc1)C(=O)C2(C)C
inactive: all assays above

CCCOC(=O)c1ccccc1
inactive: all assays above

CC(O)COc1ccccc1 (centres undefined)
inactive: all assays above

O=C1c2c(O)cccc2Cc2cccc(O)c21
inactive: all assays above

CCCCc1ncc(/C=C(\Cc2cccs2)C(=O)O)n1Cc1ccc(C(=O)O)cc1
inactive: all assays above

C[C@](N)(Cc1ccc(O)cc1)C(=O)O
inactive: all assays above

CC(=O)CCC(=O)O
inactive: all assays above

O=c1cc(CO)occ1O
inactive: all assays above

Oc1cn2c(n1)Nc1ccc(Cl)c(Cl)c1C2
inactive: all assays above

CCOC(=O)c1ccc(O)cc1
inactive: all assays above

Cn1c(=O)c2c(ncn2CC2OCCO2)n(C)c1=O
inactive: all assays above

CCCCOC(=O)c1ccc(O)cc1
inactive: all assays above

O=C(CCCN1CCN(c2ccccn2)CC1)c1ccc(F)cc1
inactive: all assays above

OCC(O)CN1CCN(c2ccccc2)CC1 (centres undefined)
inactive: all assays above

C=Cc1c(C)c2cc3[nH]c(cc4nc(cc5nc(cc1[nH]2)C(C)=C5CCC(=O)O)C(CCC(=O)O)=C4C)c(C)c3C=C
inactive: all assays above

COc1cc(C)c(Cc2cnc(N)nc2N)cc1OC
inactive: all assays above

Cc1c(Cl)cccc1Nc1ccccc1C(=O)O
inactive: all assays above
